Screen size: about 230,000 compounds; about 1,500 (0.65%) were called active.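 How the source made its calls: active means pattern-corrected inhibition of lipid staining of at least 50% with the nuclear-stain viability signal not falling by more than 50%; inactive means the rest, inconclusive results apart.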 Only a selection was taken, and actives are over-represented in it overall.

In general, inhibition refers to the change of the read-out against control, counted positive when it falls.

The nature of this test: TAG lipid buildup reduction in H9c2 cells – cell-based, uHTS, fluorescence, primary screen (AID 651582).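 On inhibition: 0% = DMSO wells and 100% = triacsin C control wells.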 Particulars: Nile Red lipid (TAG) fluorescence, at 12.5 µM, cells loaded with 200 µM oleic acid; DAPI nuclei signal change (viability), lower = more cytotoxic: measured here: DAPI nuclei count viability; inhibition: stronger effect = higher value.
In the case of `CCOC(=O)N1CCN(C(=O)c2ccccc2N(Cc2ccccc2)S(=O)(=O)c2ccc(OC)cc2)CC1`, the DAPI nuclei signal change (viability), lower = more cytotoxic was -41% and the inhibition is 53.3% (active).
As for `COc1ccccc1Nc1nc(N)nc(CN(C)C2CCCCC2)n1`, the DAPI nuclei signal change (viability), lower = more cytotoxic is -2.24% and the inhibition is -18.7% (inactive).
With `COC(=O)c1ccc(C)c(NC(=O)Cn2c(C)csc2=O)c1`, the DAPI nuclei signal change (viability), lower = more cytotoxic is 5.24% and the inhibition was -8.36% (inactive).
On to `C/C(=N\Nc1ccc(Cl)nn1)c1ccccc1O`, for which the DAPI nuclei signal change (viability), lower = more cytotoxic was -30.3% and the inhibition was 59.1% (active).
In the case of `COc1ccc(Cl)cc1NC(=O)CN(C)C(=O)c1cc(-c2cccs2)nn1-c1ccccc1`, the DAPI nuclei signal change (viability), lower = more cytotoxic is 3.57% and the inhibition is 2.51% (inactive).
Regarding `CCCC(=O)N1CCC1(C)C(=O)NS(=O)(=O)c1ccc(Cl)cc1` (stereo unspecified), the DAPI nuclei signal change (viability), lower = more cytotoxic was 2.06% and the inhibition was 6.55% (inactive).
With `COc1cc(C(=O)OCC(=O)NC23CC4CC(CC(C4)C2)C3)cc(OC)c1OC`, the DAPI nuclei signal change (viability), lower = more cytotoxic stood at -0.331% and the inhibition was -18.4% (inactive).
Consider `O=C(CN1CCN(Cc2ccccc2)CC1)NC(c1ccccc1)c1ccccc1`, for which the DAPI nuclei signal change (viability), lower = more cytotoxic is 4.91% and the inhibition was -87.5% (inactive).
For the molecule `CC(C)(C)OC(=O)C[C@@H]1C/C=C\C[C@@H](CC(=O)N(CCO)Cc2ccccc2)C(=O)N[C@H](Cc2ccccc2)COC1=O`, the DAPI nuclei signal change (viability), lower = more cytotoxic was determined as -3.76% and the inhibition is 9.88% (inactive).
As to `O=C(NCc1nnnn1-c1ccc(Cl)cc1)c1ccc2c(c1)OCO2`, the DAPI nuclei signal change (viability), lower = more cytotoxic is 1.1% and the inhibition was -6.02% (inactive).
`CC(=O)Oc1ccc(Cn2c(C)c(C(=O)NCc3ccc(C#N)cc3)sc2=O)cc1`: the DAPI nuclei signal change (viability), lower = more cytotoxic is -0.306% and the inhibition was -4.77% (inactive).
Consider `O=C(NCCO)c1cccc(-c2cccc3nccn23)c1`, for which the DAPI nuclei signal change (viability), lower = more cytotoxic was 4.67% and the inhibition was -6.44% (inactive).
The like results for `Nc1ccccc1SC(C[N+](=O)[O-])c1ccccc1` (stereo unspecified) were, in that order, -46.5% and 63.9% (active).
Take `COc1ccc2c(c1)O/C(=C\c1ccccc1O)C2=O`: the DAPI nuclei signal change (viability), lower = more cytotoxic was 4.81% and the inhibition is -5.85% (inactive).
With `CCCCNc1c(-c2ccc(OC)c(Sc3ccc(OC)cc3)c2)nc2ccc(Cl)cn12`, the DAPI nuclei signal change (viability), lower = more cytotoxic is 65.8% and the inhibition is 11.1% (inactive).
As for `O=C(CCl)N(Cc1cccc([N+](=O)[O-])c1)c1cccc(Cl)c1`, the DAPI nuclei signal change (viability), lower = more cytotoxic was 0.0094% and the inhibition was 53.5% (active).
For `CC(=O)Nc1ccc(C(=O)Nc2cc(S(=O)(=O)N3CCOCC3)ccc2N2CCOCC2)cc1`, the DAPI nuclei signal change (viability), lower = more cytotoxic was 4.58% and the inhibition was -8.64% (inactive).
For the molecule `CC(C)C(=O)N1CCN(c2nc(-c3ccccc3)c3c(c2C#N)CC(C)(C)OC3)CC1`, the DAPI nuclei signal change (viability), lower = more cytotoxic was 5.61% and the inhibition was 6.61% (inactive).
